The full list was thinned out, with hits kept by preference.
TDP1 cell noCPT = qHTS for Inhibitors of human tyrosyl-DNA phosphodiesterase 1 (TDP1): qHTS in cells in absence of CPT. DT40 Tdp1-/- hTDP1 cells, no CPT, ATP luminescence, 48 h. Potency, µM (highest dose often 46.2 µM), inactives show at the highest dose activity change, negative = growth inhibition, actives largely listed as inhibitors. 420,000 tested, 15% active; note: potency is the fitted concentration of half-maximal effect; nearly all actives have a fitted effect of over 55% in size
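Chicken DT40 Tdp1-/- cells complemented with human TDP1, screened without camptothecin (DMSO vehicle only), 400 cells/well. Compounds pin-transferred, cells incubated at 37 °C for at least 48 hr. Growth read as ATP-dependent luminescence (CellTiter-Glo, 30 min at RT).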
DT40 TDP1 CPT = growth inhibition of DT40 Tdp1-/-;hTDP1 cells with camptothecin (screen for TDP1 inhibitors). 420,000 tested, 12% active. chicken DT40 Tdp1-/-;hTDP1 cells + 20 nM CPT, ATP luminescence, 48 h. Potency, µM (highest dose often 46.2 µM), for inactives: at the highest dose activity change, negative = growth inhibition, most hits filed as inhibitors; note: potency is the fitted concentration of half-maximal effect; nearly all actives have a fitted effect of over 55% in size
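Chicken DT40 Tdp1-/- cells stably complemented with human TDP1 were seeded at 400 cells/well in medium containing 20 nM camptothecin, exposed to pin-transferred compounds, and grown at 37 °C for at least 48 hr. Viability was read as ATP luminescence.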
12-LOX inh = ALOX12 (human) lipoxygenase inhibition | P18054 | purified 12hLO, xylenol orange hydroperoxide absorbance | Potency, µM (titrated, usually from 108 µM), inactives show at the top dose activity change, negative = inhibition, hits mostly inhibitors | 580,000 tested, 1.1% active | AID 1671190; note: potency is the fitted concentration of half-maximal effect
Target sequence (P18054 whole entry, looked up): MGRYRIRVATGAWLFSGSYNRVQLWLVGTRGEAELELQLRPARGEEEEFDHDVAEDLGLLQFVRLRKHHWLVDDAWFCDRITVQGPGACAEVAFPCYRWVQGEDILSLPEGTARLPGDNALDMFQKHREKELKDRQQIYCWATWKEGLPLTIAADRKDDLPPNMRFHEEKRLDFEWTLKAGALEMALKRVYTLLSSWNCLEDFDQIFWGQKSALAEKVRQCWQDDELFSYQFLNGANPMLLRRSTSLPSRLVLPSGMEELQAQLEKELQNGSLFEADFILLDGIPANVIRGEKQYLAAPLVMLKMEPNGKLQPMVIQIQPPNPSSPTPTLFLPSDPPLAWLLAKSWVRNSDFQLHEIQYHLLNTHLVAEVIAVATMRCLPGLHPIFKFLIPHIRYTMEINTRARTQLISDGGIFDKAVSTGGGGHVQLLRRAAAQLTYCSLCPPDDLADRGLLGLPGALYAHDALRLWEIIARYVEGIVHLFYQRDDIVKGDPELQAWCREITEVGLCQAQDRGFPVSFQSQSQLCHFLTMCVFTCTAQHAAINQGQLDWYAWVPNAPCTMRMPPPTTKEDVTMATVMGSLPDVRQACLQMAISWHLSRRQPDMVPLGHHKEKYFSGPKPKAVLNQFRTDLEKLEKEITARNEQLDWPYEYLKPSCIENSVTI
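Purified human 12hLO (150 nM final) in 25 mM Hepes, 0.01% Triton X-100, pH 7.0 was preincubated 15 min at room temperature with compound. Then 40 uM arachidonic acid was added, 30 min. Hydroperoxide was read by Fe-XO absorbance ratio 573/405 nm.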
IL1B secr inh = inhibitors of inflammasome signaling (IL-1 beta secretion); 360,000 tested, 4.7% active; THP-1 LPS/ATP IL-1B secretion, AlphaLISA, 16 h; stronger effect = lower value; AID 743279; activity change, % at 57.5 µM; in the data active = activity change below about -50%; inconclusive = mostly about -30% to -49%
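Secreted IL-1B measured by AlphaLISA bead assay after 16 h compound exposure of THP-1 cells; compounds (final up to 57.5 uM) added 1 h before LPS (250 ng/mL) and ATP (1.25 mM) stimulation; lower signal means less secretion.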
HT1080NT lethal = kills 2HG-producing HT-1080-NT fibrosarcoma cells. HT-1080-NT fibrosarcoma viability, CellTiter-Glo ATP luminescence, 48 h. Potency, µM (series often up to 46.1 µM), inactives show at the top dose activity, negative = less viability, hits mostly cytotoxic. 360,000 tested, 1.6% active. AID 686970;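 note: NT is the 2HG producing partner of a matched IDH1 knockdown line; potency is the fitted concentration of half-maximal effect; 0% = DMSO-treated cells and -100% = media-only wells without cells; nearly all actives have a fitted effect of over 55% in size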
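Viability by CellTiter-Glo luminescence after 48 h compound exposure at 37C of HT-1080-NT cells (750/well, RPMI, 5% FBS). % activity scaled between DMSO wells and medium-only wells, then curve-fitted and categorized by curve class.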
HT1080 IDH1KD tx = toxicity to HT-1080 IDH1 knockdown cells (counter line). HT-1080 IDH1 knockdown viability, ATP luminescence, 48 h. Potency, µM (series often up to 46.1 µM), without a hit: top-dose activity, negative = toxicity, actives largely listed as cytotoxic. 360,000 tested, 2% active. AID 686971;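 note: potency is the fitted concentration of half-maximal effect; 0% = DMSO wells and -100% = cell-free medium wells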
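IDH1KD HT-1080 cells, 750/well, RPMI + 5% FBS; compound pinned after 2 h settling; 48 h, 37 °C; CellTiter-Glo luminescence; % activity normalised to DMSO and no-cell wells; curves fitted, classed by r2 and efficacy.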
Numbers without * were called inactive; ? = inconclusive; · = no result shown; [ ] = another dose, or the depositor's remark. Unless noted, calls come from the whole dose curve; as a rule, active = well fitted curve in the direction sought with a large enough effect; inconclusive = small, poorly fitted or top-dose-only effect, or another doubt; inactive = no such curve, though single readings can be large; an effect the other way counts as inactive or inconclusive. Unless noted, % is set by controls: 0 for no effect and ±100 for the full control effect.

SMILES	TDP1 cell noCPT	DT40 TDP1 CPT	12-LOX inh	IL1B secr inh	HT1080NT lethal	HT1080 IDH1KD tx
Cc1ccccc1C(=O)Nc1ccccc1N1CCOCC1	·	·	-9.5%	·	·	·
CC(=O)Nc1cccc(-c2cnc3n[nH]c(-c4ccccc4C)c3n2)c1	·	·	-19.4%[176 µM]	·	·	·
CCN(CC)C(=O)Cn1c(=O)cc(C)c2c(C)nn(-c3cccc(Cl)c3C)c21	11.6µM*	14.6µM*	-10.7%	·	·	·
COc1ccc(Cl)cc1NC(=O)C(=O)c1cn(CC(=O)N2CCOCC2)c2ccccc12	·	·	16.5%	·	·	·
COc1ccc(-c2nc(CCNC(=O)Cc3ccc(F)cc3)cs2)cc1	18.4µM*	14.6µM*	-1.0%	·	·	·
COCCCn1c(=N)c(C(=O)NC2CCCC2)cc2c(=O)n3cccc(C)c3nc21	23.1µM*	?	?	·	·	·
CCNC(=O)NC(=O)C(C)Sc1nnc(-c2cccc(C)c2)n1CCOC (stereo not drawn)	·	·	-14.3%	·	·	·
Cc1ccc(C)c2[nH]c(=O)c(C(c3nnnn3Cc3ccccc3)N3CCc4ccccc4C3)cc12 (stereo not drawn)	-11.2%	20.6µM*	-25.1%	-9.7	-29.2%	-27.2%
Nc1nc2c(s1)C(c1cccc(OCc3cccc(F)c3)c1)CC(=O)N2 (stereo not drawn)	·	·	3.55µM*	·	·	·
CC(NC(=O)CCCCCN1C(=O)c2ccccc2C1=O)c1ccc2c(c1)CCCC2 (stereo not drawn)	-24.3%	-27.4%	?	2.6	0.0%	-15.1%
Cc1c(Cc2ccccc2)sc(NC(=O)C(C)(C)C)c1C(N)=O	29.1µM*	16.4µM*	-35.4%	0.0	-8.6%	0.5%
COc1ccc(/C=N/Nc2nc(-c3cccnc3)nc3ccccc23)cc1OC	3.66µM*	16.4µM*	484.3%	-51.7*	-13.7%	-25.4%
Cc1nnc(C)c2c(C)n(Cc3ccc4c(c3)OCO4)c(C)c12	16.4µM*	13µM*	-24.6%	-13.2	-4.4%	-10.4%
Cc1ccc(C(=O)NC(C)c2ccc(F)c(F)c2)s1 (stereo not drawn)	·	·	2.7%	·	·	·
CS(=O)(=O)N(Cc1ccccc1)c1ccccc1C(=O)N1CCN(c2ccccc2)CC1	16.4µM*	20.6µM*	0.0%	0.0	0.4%	-13.4%
c1ccc(-n2nnnc2CSc2nnc(N3CCOCC3)n2-c2ccccc2)cc1	·	·	-3.7%	·	·	·
CCOC(=O)[C@]12CCCC=C1N(Cc1ccc3c(c1)OCO3)C(=O)[C@H](CC(=O)NCCCOC)C2	-27.5%	-28.1%	-2.4%	9.6	11.8%	2.1%
COc1ccc(C(=O)NCc2cc(C)nc3ccccc23)cc1	?	?	-5.0%	98.5	?	?
CCOc1ccc(C(C)C)cc1S(=O)(=O)Nc1cccc(-c2ccc(N3CCOCC3)nn2)c1	14.6µM*	?	-4.8%	·	·	·
COc1ccc(CCNC(=S)Nc2ccc(C)cc2C)cc1	?	?	?	0.0	1.2%	5.2%
CCCCCC[n+]1ccccc1/C=C/c1ccc(N(C)C)cc1	0.0517µM*	0.058µM*	?	?	7.31µM*	1.16µM*
COc1ccc(/C=C/C(=O)Nc2cccc(S(=O)(=O)N3CCCC3)c2)cc1OC	20.6µM*	?	-5.8%	-26.6	-5.1%	-21.2%
COc1ccc(C2=NS(=O)(=O)N(C)C(C(=O)NCc3cccs3)=C2)cc1OC	?	14.6µM*	17.4%	-0.8	-0.2%	12.4%
CC(CCc1ccccc1)NC(=O)N1CCN(S(=O)(=O)c2ccccc2C#N)CC1 (stereo not drawn)	·	·	-0.2%	·	·	·
CC(C)c1noc(C2CCCNCCC(=O)NCC2)n1 (stereo not drawn)	·	·	7.6%	·	·	·
SMILES	TDP1 cell noCPT	DT40 TDP1 CPT	12-LOX inh	IL1B secr inh	HT1080NT lethal	HT1080 IDH1KD tx
CCCCCCCCNc1ccccc1S(=O)(=O)NCc1ccccc1	18.4µM*	?	24.6%	0.0	?	?
O=C(CCCCN1CCCCC1)c1ccc2c(c1)Cc1ccccc1-2	20.6µM*	?	-7.6%	-4.5	-29.6%	0.4%
COc1ccc(C(=O)N/N=C/c2ccc3cccc(O)c3n2)cc1	5.17µM*	?	-8.8%	-27.2	?	?
Cc1cc(OCC(=O)Nc2ccccn2)c2c(C)cc(=O)oc2c1	?	-24.7%	2.5%	-54.4*	18.2%	5.1%
CCOCCCNC(=O)c1cc2cc(C)ccc2nc1C	·	·	9.9%	·	·	·
CCO[C@@H]1OC(C(=O)N2CCOCC2)=C[C@H](c2ccc(C(F)(F)F)cc2)[C@H]1CCCO	?	14.6µM*	25.9%	25.4	6.0%	1.8%
COc1ccc(-c2cc(C(F)(F)F)c3c(N)c(C(=O)NCCSC)sc3n2)cc1	?	?	24.1%	7.9	4.2%	7.1%
COc1cc(C(=O)OCC(=O)Nc2nnc(-c3ccccc3)o2)cc(OC)c1OC	-6.4%	-18.1%	7.9%	-3.3	-4.5%	-4.8%
O=C(CCCCl)NC(=S)Nc1ccc(N2CCOCC2)cc1	1.4%	9.2%	440.6%	-3.3	20.0%	11.8%
CCOc1cc2c(cc1NC(=O)CC1CCCC1)OC(C)C2 (stereo not drawn)	·	·	17.0%	·	·	·
COc1ccc(Cl)cc1NC(=O)C(C)OC(=O)c1ccsc1 (stereo not drawn)	·	·	4.5%	·	·	·
CC(=O)c1cccc(-c2ccnc3c2CC(C(=O)Nc2ccc(Cl)cc2)O3)c1 (stereo not drawn)	20.6µM*	?	-7.6%	-7.9	?	16.4µM*
CCOC(=O)C(NC(=O)NCc1ccccc1)(OCC)C(F)(F)F (stereo not drawn)	23.1µM*	?	-14.1%	0.0	-11.4%	0.3%
CCOc1ccccc1NC(=O)Cc1c(C)[nH]n(-c2nc(-c3ccc(Cl)cc3)cs2)c1=O	·	·	39.2%	·	·	·
COc1ccc(C(=O)NC(Cc2c[nH]c3ccccc23)C(=O)O)cc1 (stereo not drawn)	6.1%	-4.2%	0.0%	8.9	8.6%	9.1%
CCn1c(=O)cc(SCC(=O)Nc2ccc(C)cn2)c2ccccc21	29.1µM*	?	-1.3%	?	7.1%	8.4%
CCOC(=O)c1c(CN2CCC(C)CC2)n(C)c2cc(Br)c(OC)cc12	16.4µM*	?	-15.8%	-13.0	17.6%	-0.2%
COc1ccc2cnn(CC(=O)N(C)Cc3ccccc3)c(=O)c2c1OC	·	·	12.1%	·	·	·

Assay outcomes as filed in PubChem BioAssay.
